In PubChem BioAssay AID651599 (National Center for Advancing Translational Sciences (NCATS), 2012):
Inconclusive results are not listed. The source made the active and inactive calls. Calls follow the shape of the dose curve; as a rule, active = well fitted inhibition curve with a large enough effect; inconclusive = small, poorly fitted or top-dose-only effect; inactive = no such curve, though single readings can be large or run the other way.

Target: Tumor susceptibility gene 101 protein (Homo sapiens) (UniProt Q99816)
Assay: qHTS Assay for Iinhibitors of HIV-1 Budding by Blocking the Interaction of PTAP/TSG101: Hit Validation in TR assay
Details: Tsg101 binding domain + Texas Red-labeled PTAP peptide, fluorescence polarization, 20 min; series mostly up to 57.5 µM; activity change, negative = inhibition: at the top concentration
Excerpt: Stages of the HIV-1 replication cycle, specifically virus assembly and release, provide underexploited targets for the development of novel antiviral inhibitors. The late stages of HIV-1 replication are mediated by the Gag precursor protein, Pr55Gag. Expression of Pr55Gag is both necessary and sufficient for the production of virus-like particles from Gag-expressing cells. The Gag protein hijacks key host proteins involved in endocytic machinery of the host cell to promote endosomal processing and viral budding. The budding process requires a direct interaction between a […] (PTAP) motif in the p6 domain of Gag and the cellular endosomal sorting protein known as Tsg101. In this way, the Gag PTAP motif promotes the host cells to recruit viral particles to the plasma membrane where the new viral particles are released, effectively turning the host cells into viral factories. A fluorescence anisotropy assay has been developed to quantitatively measure the PTAP-Tsg101 interaction which can be used to screen for inhibitors of this interaction.
This hit validation assay is similar to the primary assay but uses the Texas Red label instead of FITC.
NIH Molecular Libraries Probe Production Network [MLPCN]
NIH Chemical Genomics Center [NCGC]
PI Name: Dr. Eric Freed, NCI
Two uL of the Tsg101 binding domain in buffer (10 mM HEPES pH 7.5; 0.15 M NaCl, 0.01% Tween 20; 3 mM EDTA;0.1 mM TCEP) was dispensed into Greiner black MB 1536-well plates (final concentration 10 uM). Then, 23 nL of compounds or DMSO were delivered to each well using a pin tool. Finally, 2 uL of a TR-labeled peptide containing the PTAP motif (1) in the same buffer was dispensed (50 nM final concentration) and the binding was allowed to proceed for 20 min. at r.t. Fluorescent polarization was determined using TR excitation and polarized emission filters on a Perkin Elmer Viewlux.
Keywords: Tsg101, PTAP, Gag, HIV, fluorescent polarization, MLSMR, MLPCN, NIH Roadmap, qHTS, NCGC
% is scaled to controls: 0 for no effect and ±100 for the full control effect; potency is read from the fitted curve at half-maximal effect.

Tumor susceptibility gene 101 protein (Homo sapiens), sequence (Q99816 whole entry, looked up): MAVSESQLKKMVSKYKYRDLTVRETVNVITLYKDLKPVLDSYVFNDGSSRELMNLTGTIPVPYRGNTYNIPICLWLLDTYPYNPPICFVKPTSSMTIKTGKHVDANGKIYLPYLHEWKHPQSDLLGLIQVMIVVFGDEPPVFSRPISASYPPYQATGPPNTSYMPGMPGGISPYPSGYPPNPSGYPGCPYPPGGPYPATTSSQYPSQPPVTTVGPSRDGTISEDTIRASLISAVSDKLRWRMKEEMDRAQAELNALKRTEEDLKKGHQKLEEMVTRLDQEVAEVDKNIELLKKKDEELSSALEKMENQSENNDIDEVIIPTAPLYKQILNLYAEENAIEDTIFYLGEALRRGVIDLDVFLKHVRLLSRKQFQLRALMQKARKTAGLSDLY

| Compound | activity change, negative = inhibition | Potency |
| --- | --- | --- |
| Cc1ccc(N=Cc2c(O)ccc3ccccc23)cc1F | 18.9% (inactive) | – |
| CCN(CC)S(=O)(=O)c1ccc(C(=O)OCCN2C(=O)c3cccc4c(N5CCOCC5)ccc(c34)C2=O)cc1 | 9.03% (inactive) | – |
| Nc1cccc2c(O)cc(S(=O)(=O)O)cc12 | 28.4% (inactive) | – |
| Cc1cccc2cc(/C=C3\N=C(c4ccccc4)OC3=O)c(N3CCOCC3)nc12 | -4.21% (inactive) | – |
| O=C(NCC1CCCO1)c1cccc2c1C(=O)c1ccc(N3CCC(Cc4ccccc4)CC3)cc1S2(=O)=O (stereo not given) | -22.9% (inactive) | – |
| Cc1cc(C)n2nc3nc4c(cc3c2n1)CCCC4 | -6.13% (inactive) | – |
| COC(=O)c1c(NC(=O)CC2Nc3cc(C)c(C)cc3NC2=O)sc(C)c1C (stereo not given) | – | 2910 nM (active) |
| CSC1=NSC2=NC(=O)/C(=C/c3coc4ccc(O)cc4c3=O)C(=N)N12 | -29.3% (inactive) | – |
| COc1ccc(-c2onc3ccc(C(C)=O)cc23)cc1 | -8.57% (inactive) | – |
| CCCCNc1c2c3c(cccc3n(C)c1=O)C(=O)c1ccccc1-2 | -9.99% (inactive) | – |
| CCOC(=O)/C(C#N)=C(C)/C=C1\Sc2ccccc2N1CC | 23.7% (inactive) | – |
| Nc1c(C(=O)Nc2ccc(F)cc2)sc2nc(-c3cccs3)cc(C(F)(F)F)c12 | -0.694% (inactive) | – |
| S=C(NCc1ccccc1)Nc1cccc(Cl)c1 | -0.728% (inactive) | – |
| COc1ccc(-c2onc3ccc(Br)cc23)cc1 | 179% (inactive) | – |
| CC(=O)Nc1ccc(Nc2c3c4c(cccc4n(C)c2=O)C(=O)c2ccccc2-3)cc1 | -28.2% (inactive) | – |
| COc1ccc(N(C(=O)c2snc(C(N)=O)c2N)C(C(=O)NC2CCCC2)c2ccc3ncccc3c2)cc1 (stereo not given) | -5.82% (inactive) | – |
| O=S(=O)([N-]c1nc2ccccc2nc1-[n+]1ccc(-c2ccncc2)cc1)c1ccccc1 | -18.2% (inactive) | – |
| COc1cc2c(cc1OC)-c1cc3ccc4c(c3c[n+]1CC2)OCO4 | -22.7% (inactive) | – |
| N=C1CCC(=N)c2c1c(O)c1ccccc1c2O | -1.22% (inactive) | – |
| COc1ccc2c3c(cccc13)C(=O)CC2 | 2.95% (inactive) | – |

| Compound | activity change, negative = inhibition | Potency |
| --- | --- | --- |
| COc1ccccc1NC(=O)C(C)OC(=O)C1CC(=O)N(c2ccc3c(c2)OCCO3)C1 (stereo not given) | 2.66% (inactive) | – |
| CC1(C)Cc2c(C#N)c(SCCC#N)nc(N3CCOCC3)c2CS1 | 29.3% (inactive) | – |
| COC(=O)c1cc2c(N)c(C(=O)c3ccc(Cl)cc3)sc2nc1C(OC)OC | -2.6% (inactive) | – |
| CCCCCCN1C=CC=C/C1=C/C=C(C#N)C#N | 39.2% (inactive) | – |
| Oc1ccc2ccccc2c1-c1sc(Nc2ccccc2)n[n+]1-c1ccc(F)cc1 | 3.44% (inactive) | – |
| CCCCNc1ccc2c3c(cccc13)C(=O)N(CCCC)C2=O | -13.2% (inactive) | – |
| O=C(CCl)N1c2ccccc2Oc2ccc3ccccc3c21 | -7.01% (inactive) | – |
| CCN(CC)c1ccc(/C=C(\C#N)C(=O)c2ccc(Br)cc2)cc1 | -13.5% (inactive) | – |
| N=c1oc2ccc3ccccc3c2cc1-c1nc(-c2ccccc2)cs1 | -16.1% (inactive) | – |
| Cn1c2ccc(F)cc2c2nc3ccccc3nc21 | 12.9% (inactive) | – |
| COc1cc(C2C=C(c3cccs3)Nc3ncnn32)cc(OC)c1OC (stereo not given) | -1.35% (inactive) | – |
| O=C1c2cccc3c([N+](=O)[O-])ccc(c23)C(=O)N1c1ccc(Cl)cn1 | -5.67% (inactive) | – |
| CCN(CC)c1ccc2cc(NC(=O)CCC(=O)O)c(=O)oc2c1 | -15.1% (inactive) | – |
| CCOc1ccc(NC(=O)N(C2CCCCC2)C(C)c2ccncc2)cc1 (stereo not given) | -7.55% (inactive) | – |
| c1ccc(-c2cnn3c(-c4ccccc4)c(-c4ccccc4)nc3n2)cc1 | 50.1% (inactive) | – |
| O=C(O)c1cc(O)c2c(c1)C(=O)c1cccc(O)c1C2=O | 2.83% (inactive) | – |
| CN(C)c1ccc(/C=C(\C#N)C(=O)Nc2nc3c(s2)CCN(Cc2ccccc2)C3)cc1 | 28.5% (inactive) | – |
| N#Cc1c(C#N)c(O)c2ccccc2c1O | -3.51% (inactive) | – |
| Cc1ccc(N2C(=O)C3C(C(=O)c4ccccc4)=NN(c4ccccc4)C3C2=O)cc1 (stereo not given) | -18.9% (inactive) | – |
| CCOC(=O)c1c(C)oc2c1c(CN1CCN(C(=O)OCC)CC1)c(O)c1ccccc12 | -3.75% (inactive) | – |
